Most compounds without a hit are left out; they make up all but 11% or so of the library.
NS1 function inh = influenza NS1 inhibition. AID 2326. Potency, µM (top dose mostly 46.1 µM), inactives show top-dose activity, positive = more growth. 270,000 compounds, 0.4% hits; calls by dose curve; also: actives are rising curves; nearly all actives have a fitted effect of over 50% in size
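OD600 was taken as the measure of yeast growth restored by compound in an NS1-expressing S. cerevisiae strain. Cells had been washed out of glucose medium and diluted 1:100 into galactose -URA medium, pH 6.0.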
Pf growth 48h = inhibits P. falciparum growth in the first generation, 48 h | Potency, µM (titrated, usually from 28.7 µM), without a hit: at the top dose activity change, negative = inhibition, usual class: inhibitors | P. falciparum luciferase growth in erythrocytes, 48 h | 310,000 compounds, 5.9% hits; also: % is scaled to controls: 0 for no effect and ±100 for the full control effect
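Luciferase-expressing parasites in RBCs, 2% Hct / 0.1% parasitemia final; RPMI 1640 + 0.5% Albumax; 37 C, 5% CO2, one generation; luminescence read-out, lower signal = inhibition.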
Sm TGR block = blocks Schistosoma mansoni thioredoxin glutathione reductase. Q962Y6. purified TGR, DTNB reduction, TNB absorbance 405 nm. Potency, µM (doses to about 114 µM), without a hit: top-dose activity change, negative = inhibition, actives largely listed as inhibitors. 360,000 compounds, 3% hits; also: % is scaled to controls: 0 for no effect and ±100 for the full control effect; nearly all actives have a fitted effect of over 60% in size
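First, TGR (20 nM dispensed) and NADPH were mixed with compound. Second, a 15 min room-temperature incubation followed. Third, further NADPH and then DTNB were added to start the reaction. Finally, TNB absorbance was monitored kinetically.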
Pf growth 96h = inhibits malaria parasite growth, 96 h; P. falciparum luciferase reporter growth, 96 h; Potency, µM (doses to about 28.7 µM), without a hit: at the highest dose activity change, negative = inhibition, most hits filed as inhibitors; 320,000 compounds, 6.9% hits; AID 504834; also: % is scaled to controls: 0 for no effect and ±100 for the full control effect
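Parasite growth measured via integrated firefly luciferase reporter in P. falciparum. Infected erythrocytes at 2% hematocrit, 0.05% parasitemia final were treated 96 hours at 37 C under 5% CO2, and luminescence was read.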
AMA1 RON2 block = inhibitors of Plasmodium falciparum AMA1-RON2 interaction; 360,000 compounds, 0.2% hits; Potency, µM (highest dose often 58.2 µM), inactives show top-dose activity change, negative = inhibition, actives largely listed as inhibitors; AlphaScreen AMA1-biotinylated RON2 peptide binding; AID 720542;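 also: 0% = vehicle wells and -100% = peptide control; nearly all actives have a fitted effect of over 45% in size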
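AMA1 (3D7) with his tag at 25 nM final met compounds first, then biotinylated RON2 peptide at 25 nM; detection used donor plus acceptor beads, 10 µg/mL apiece, read by AlphaScreen after 30 min at room temperature.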
An asterisk follows results filed as active; i = inactive; ? = inconclusive; . = no result shown; [ ] = remark or other dose. Unless noted, calls follow the shape of the dose curve; as a rule, active = well fitted curve in the direction sought with a large enough effect; inconclusive = small, poorly fitted or top-dose-only effect, or another doubt; inactive = no such curve, though single readings can be large; an effect the other way counts as inactive or inconclusive. Potency is read from the fitted curve at half-maximal effect.

SMILES	NS1 function inh	Pf growth 48h	Sm TGR block	Pf growth 96h	AMA1 RON2 block
CC1(C)Cc2c(sc(NC(=O)COc3cccc4ccccc34)c2C#N)C(C)(C)N1	3%	?	17%	?	7%
CCOC(=O)c1sc(N)nc1C(F)(F)F	.	.	.	.	-2%
COC(=O)C1C2C=CC3(CN(C(C)c4ccc(OC)cc4)C(=O)C13)O2 (stereo not given)	0%	?	37%	73%	27%
CCCCCCCCCCCCCCCC[n+]1ccccc1	.	3.8µM*	.	1.5µM*	11%
Cc1cc(C)cc(N(CC(=O)NC(C)(C)C)C(=O)CCC(=O)Nc2ccccn2)c1	2%	-9%	-20%	10µM*	3%
O=C(NC1CC(=O)N(c2ccc(F)cc2)C1)c1ccc(S(=O)(=O)N2CCOCC2)cc1 (stereo not given)	.	.	10%	.	.
CCc1ccc(NC(=O)COc2ccc(Br)cn2)cc1	.	11%	-4%	54%	10%
CCN(CC)c1ccc(S(=O)(=O)N2CCOCC2)cc1NC(=O)CN1CCc2ccccc2C1	-18%	10µM*	.	?	1%
O=C(C1=C(c2ccccc2)C(=O)c2ccccc2C1=O)c1ccccc1	-13%	1.5µM*	11%	28%	?
Cc1ccc2c(c1)/C(=C/c1ccc(F)cc1)C(=O)N2	-41%	?	2%	2%	-10%
Nc1ncnc2c1ncn2C1OC(CO)C2OC21 (stereo not given)	.	.	.	.	-5%
CCCN1C(=O)S/C(=C\c2ccc(N3CCOCC3)o2)C1=O	.	-26%	8.9µM*	-9%	-8%
Cc1cn2c(=O)cc(COc3ccc(NC(=O)c4cccc(F)c4)cc3)nc2s1	.	.	-1%	.	.
C[N+](C)(C)CCOC(=O)C(O)(c1ccccc1)c1ccccc1	.	0%	.	11µM*	.
COc1ccc(Nc2nc(-c3cccs3)cs2)cc1	3%	316%	-10%	0.52µM*	-4%
Cn1c(NC(=O)C[n+]2cc(-c3ccc(F)cc3)n3c2CCC3)cc(=O)n(C)c1=O	-8%	3.7µM*	-1%	0.59µM*	20%[2.32 µM]
COC(=O)C1=C(c2ccc(F)cc2OCc2ccccc2)C[C@@H]2CC[C@H]1N2C(=O)NCCN1CCOCC1	.	12µM*	-10%	?	9%
O=C(CSc1nnc(NC(=O)C2CC(=O)N(c3ccc(F)cc3)C2)s1)NCC1CCCO1 (stereo not given)	3%	-17%	-16%	5%	7%
CCc1nnc(NS(=O)(=O)c2ccc(NC(=S)NC(=O)c3ccc(OC)cc3)cc2)s1	?	?	40µM*	-2%	12%
O=C1NC(=O)C(c2ccccc2)(c2ccccc2)N1S(=O)(=O)c1ccccc1	.	.	.	.	7%
COc1ccccc1NS(=O)(=O)c1cccc(C(=O)NCC(c2ccccc2OC)N2CCCC2)c1 (stereo not given)	.	8.3µM*	-2%	?	38%
Cc1nc(CCNC(=O)CC2C(=O)NCCN2Cc2ccccc2)sc1C (stereo not given)	8%	20%	?	?	0%
O=C1CCC(=O)N1CN(C(=O)c1ccco1)c1ccc(Cl)c(Cl)c1	-20%	23%	11%	10µM*	-16%
CN(CC1CCOCC1)C(=O)CC1C(=O)NCCN1Cc1cccc(Oc2ccccc2)c1 (stereo not given)	2%	?	40µM*	?	15%
COCCn1c(C)cc(O)c(C(=O)Nc2cccc(Cl)c2)c1=O	-20%	-18%	4%	?	?
SMILES	NS1 function inh	Pf growth 48h	Sm TGR block	Pf growth 96h	AMA1 RON2 block
CCCNC(=O)C1(C)CCCN(C(=O)c2sccc2C)C1 (stereo not given)	.	.	.	.	-5%
CCN(CC)c1nc(N2CCOCC2)c(C#N)c2c1CN(C)CC2	-4%	?	3%	10µM*	1%
Cc1cccc(-c2ccc3c(c2)C2CC3CCN2C)c1 (stereo not given)	.	.	.	.	5%
N=c1c2c(n(Cc3ccc(F)cc3)c3c1CCC3)CCCC2	.	?	-5%	15%	0%
CN(C)c1cc[n+](CC(O)C[n+]2ccc(N(C)C)cc2)cc1	.	9.3µM*	-4%	4.7µM*	-1%
CCCCNC(=O)C1c2cc(OC)c(OC)cc2C(=O)N(C)C1c1cccs1 (stereo not given)	.	-6%	9%	2.1µM*	16%
COc1ccc(Nc2nnc(SC(C(=O)Nc3ccc(OC)c(Cl)c3)c3ccccc3)s2)cc1 (stereo not given)	13%	?	-7%	9.3µM*	-17%
CN(C)c1ccc(N2C(=NC(=O)CCc3ccccc3)SC3CS(=O)(=O)CC32)cc1 (stereo not given)	5%	?	-7%	12µM*	16%
COc1ccc(OC)c(NC(=O)c2cnn(-c3ccc(C)cc3)c2C2CCNCC2)c1	.	.	5%	.	.
COCCn1c(CNC(=O)c2cc(OC)c(OC)c(OC)c2)nc2cccnc21	.	.	1%	.	.
Cc1cc(C)c(S(=O)(=O)c2ccccc2C)c(Oc2ccccc2)n1	-17%	-14%	7%	-11%	14%
Cc1[nH]n(-c2ccccc2)c(=O)c1C(C[N+](=O)[O-])c1ccc(Br)cc1 (stereo not given)	-102%	?	?	.	-9%
Oc1cc2c(cc1O)[C@H]1c3ccccc3CN[C@@H]1CC2	.	.	8.9µM*	.	.
O=C(Nc1nc(-c2ccccc2)c(-c2ccccc2)o1)c1ccc(F)cc1	-68%	?	-16%	9.3µM*	99%
COc1cccc(N=Nc2c(N)[nH]n3c(=O)c4c(nc23)CCCC4)c1	-1%	5%	2%	?	35%
CCOC(=O)[C@@H]1[C@H]2COc3cc(OC)ccc3[C@@H]2N2C(=O)N(c3ccc(C(F)(F)F)cc3)C(=O)[C@]12C	11%	?	4%	12µM*	-3%
CCc1ccc(S(=O)(=O)c2nnn3c2nc(NCc2ccccc2)c2cc(Cl)ccc23)cc1	.	.	6%	.	.
Cc1cccc(N(Cc2ccccc2)C(=O)CSC(C)C(=O)Nc2cc(C)on2)c1 (stereo not given)	.	?	2%	10µM*	-3%
O=C(NCCCn1ccnc1)Nc1ccc(Cl)cc1	-24%	0%	-7%	2%	-5%
COc1cccc(NC(=O)c2cc([N+](=O)[O-])ccc2NC(=O)CNCC2CCCO2)c1 (stereo not given)	.	?	3%	29%	70%
NNC(=O)CNC(c1ccccc1)c1cc(Br)ccc1NC(=O)c1ccccc1Br (stereo not given)	?	8.3µM*	17%	78%	59%

Assay outcomes as filed in PubChem BioAssay.
